In all, about 2,100 compounds went through this assay and about 770 (37%) were called active.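 The calls were made as follows: active = by-eye trace score of 1 for enhancers or -1 for inhibitors, so actives lie on both sides (some results past the limit were not filed as active); inactive = score 0, or 3 fluorescent, or 4 baseline rise.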 This is one part of the list.
The compounds below were run against G protein-activated inward rectifier potassium channel 2 (Homo sapiens) + G protein-activated inward rectifier potassium channel 1 (Homo sapiens) (UniProt P48051+P48549) (assay: GIRK1/2 thallium flux modulators, retest, confirmation, cell-based, HEK293 rmGlu8/hGIRK1/2, FluoZin-2 (AID 623911)). Conditions: HEK293 rmGlu8/hGIRK1/2, thallium flux FluoZin-2; actives lie on both sides; glutamate co-added at its EC20 level.
G protein-activated inward rectifier potassium channel 2 (Homo sapiens) + G protein-activated inward rectifier potassium channel 1 (Homo sapiens), sequence (P48051 whole entry, looked up): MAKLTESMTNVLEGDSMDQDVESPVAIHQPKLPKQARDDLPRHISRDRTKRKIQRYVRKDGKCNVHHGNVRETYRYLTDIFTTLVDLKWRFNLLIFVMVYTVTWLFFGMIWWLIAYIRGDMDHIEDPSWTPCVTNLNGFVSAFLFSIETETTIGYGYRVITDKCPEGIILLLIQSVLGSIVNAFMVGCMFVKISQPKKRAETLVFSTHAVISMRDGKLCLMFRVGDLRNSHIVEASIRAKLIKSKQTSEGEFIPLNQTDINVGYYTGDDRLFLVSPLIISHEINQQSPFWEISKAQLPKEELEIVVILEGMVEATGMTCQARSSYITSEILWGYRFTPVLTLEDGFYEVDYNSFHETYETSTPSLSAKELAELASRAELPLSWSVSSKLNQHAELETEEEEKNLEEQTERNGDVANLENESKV
G protein-activated inward rectifier potassium channel 2 (Homo sapiens) + G protein-activated inward rectifier potassium channel 1 (Homo sapiens), sequence (P48549 whole entry, looked up): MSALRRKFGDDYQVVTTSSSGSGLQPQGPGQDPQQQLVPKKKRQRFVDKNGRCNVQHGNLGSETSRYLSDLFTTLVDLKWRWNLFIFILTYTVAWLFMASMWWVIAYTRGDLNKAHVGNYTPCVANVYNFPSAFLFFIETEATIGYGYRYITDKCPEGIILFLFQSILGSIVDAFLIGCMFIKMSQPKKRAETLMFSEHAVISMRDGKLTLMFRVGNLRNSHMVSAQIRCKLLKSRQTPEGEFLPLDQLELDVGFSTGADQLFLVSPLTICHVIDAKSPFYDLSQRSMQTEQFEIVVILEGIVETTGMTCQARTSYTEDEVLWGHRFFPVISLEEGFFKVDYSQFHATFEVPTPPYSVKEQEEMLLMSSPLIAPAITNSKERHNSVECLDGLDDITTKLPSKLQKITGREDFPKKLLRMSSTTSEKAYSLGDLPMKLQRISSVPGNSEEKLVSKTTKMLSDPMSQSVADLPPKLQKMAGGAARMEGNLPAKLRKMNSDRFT

Manual score, active:
COc1cccc(NC(=O)Nc2cccs2)c1 1
CC(=O)c1c(C(C)=O)c(C)n(-c2nc(-c3cccs3)c(C)s2)c1C -1
OC(CN1C2=NCCCN2c2ccccc21)c1ccc(Br)cc1 (stereo not drawn) -1
CC(C)C(=O)Nc1ccccc1N1CCN(C(=O)c2ccccc2)CC1 -1
Cc1cccc(C(=O)NC(=S)NNC(=O)c2ccc(Cl)cc2)c1 1
CCN(c1ccccc1)S(=O)(=O)c1ccc(NC(=S)NC(=O)c2ccc(Br)o2)cc1 1
Cc1ccccc1OCC(=O)NNC(=S)NC(=O)c1ccco1 1
CCCCOc1ccccc1C1C(C(=O)OC)=C(C)N(C)C(C)=C1C(=O)OC -1
CC1CCCCC1n1c(=S)[nH]c2ccccc2c1=O (stereo not drawn) 1
c1ccc2c(c1)oc1c(N3CCN(Cc4ccc5c(c4)OCO5)CC3)ncnc12 -1
CCn1c(SCC(=O)c2cc(C)n(CC3CCCO3)c2C)nc2ccccc21 (stereo not drawn) -1
Oc1c(C=NCc2ccncc2)sc2ccccc12 1
CCNC(=S)N/N=C1\C(=O)c2cccc3cccc1c23 1
CCOC(=O)CSc1nc2c(sc3ccccc32)c(=O)n1CCCN1CCOCC1 -1
C=CCn1c(O)c(N=NC(=O)OC(C)(C)C)c2ccccc21 1
O=C(Cc1csc(Nc2nc(=S)[nH]c3ccccc23)n1)NCc1cccc(Cl)c1 1
CC(C)C(=O)NC(=S)N(Cc1ccccc1)Cc1ccccc1 1
COc1ccc(/C=N\NC(=S)SCN2C(=O)C3CCC(C)(C2=O)C3(C)C)cc1 (stereo not drawn) 1
CC(C)(C)NC(=O)C(=O)NNC(=O)c1ccc(C(C)(C)C)cc1 1
O=C(CN1CCOCC1)Nc1ccc(C2CCCCC2)cc1 1
Cc1ccccc1-c1nc(CS(=O)(=O)CC(=O)NCCCN2CCCC2)c(C)o1 -1
C=CCNc1nc(N2CCCC2)nc2ccccc12 -1
CC(C)CC(=O)NC(=S)N(Cc1ccccc1)Cc1ccccc1 1
CCN(CC)S(=O)(=O)c1cccc(S(=O)(=O)c2cccc(S(=O)(=O)N(CC)CC)c2)c1 -1
COc1ccccc1NC(=O)C(=O)NNC(=O)c1ccco1 1
O=C(CCn1c(=O)oc2ccccc21)N1CCN(c2ccccc2Cl)CC1 -1
O=C(N/N=C(\c1ccccc1)c1cccnc1)C(O)(c1ccccc1)c1ccccc1 -1
CC(C)(C)c1ccc(CN2C3=NCCCN3c3ccccc32)cc1 -1
CC(Sc1nnnn1C)C(=O)Nc1ccc(Oc2ccccc2)cc1 (stereo not drawn) 1
COc1ccc(C(=O)NC(=S)NCCO)cc1Br 1
Cc1ccc(NC(=O)Cc2c(Cl)cccc2Cl)cc1S(=O)(=O)N(C)C 1
S=C(Nc1ccccc1Cl)Nc1ccc(Cl)cc1Cl 1
COc1ccc2nc(/N=C/c3c(C)[nH]n(-c4ccc(C)cc4C)c3=O)sc2c1 1
COc1cc(NC(=O)C(=O)NNC(=O)C2CCCCC2)c(OC)cc1Cl 1
CCc1ccc(/C=C/C(=O)C2C(=O)c3ccccc3C2=O)cc1 1
Cc1ccc(C(=O)Nc2nc(-c3ccccc3)c(-c3ccccc3)o2)cc1 1
COC(=O)c1ccccc1NC(=S)NC(=O)COc1ccccc1 1
S=c1[nH]c2cc(Cl)ccc2s1 1
O=C(NN=c1c(=O)c2ccccc2c1=O)c1ccccc1 1
CCOc1ccc(NC(=O)Nc2cc(C)ccc2OC)cc1 1
Cc1nc(C)c(C(=O)Nc2ccc(Oc3ccccc3)cc2)o1 1

Manual score, inactive:
CCOC(=O)C(C)Sc1nnc(-c2c[nH]c3ccccc23)n1C (stereo not drawn) -0.5
O=C(NCCCn1ccnc1)Nc1ccc(Cl)c(Cl)c1 0
S=C(NN=C(C1CC1)C1CC1)Nc1ccccc1 0
O=C(Cc1ccccc1)Nc1nc(-c2cccs2)cs1 0
O=[n+]1c2c(n([O-])c3cc(F)c(N4CCCC4)cc31)CCC2 3
COCCN(C(=O)Cc1cccs1)C(C(=O)NCc1ccc(OC)cc1)c1ccccc1 (stereo not drawn) 0
CCc1ccc(/C=c2\s/c(=C\C(=O)C(C)(C)C)[nH]c2=O)cc1 0
CC1=CC(=O)OC1Cc1ccncc1 (stereo not drawn) 0
CCOC(=O)N/N=C/c1c(C)nn(-c2ccccc2Cl)c1Cl 0
CCc1c(C)sc(NC(=O)CCc2ccc(OC)cc2)c1C(N)=O 0
COc1ccc(/C(C)=N/NC(=S)NCc2ccco2)cc1 0
COc1ccc(C(=O)Nc2ccc(S(=O)(=O)NCc3ccco3)cc2)cc1OC 0
CC1CSc2ccccc2NC1=S (stereo not drawn) 0
O=C(C1CCCN1S(=O)(=O)c1cccc2cccnc12)N1CCn2c1nc1ccccc12 (stereo not drawn) 0
O=C(CN1C(=O)/C(=C/c2ccccc2F)Oc2ccccc21)N1CCN(c2ccccn2)CC1 0
C=CCN(CC=C)S(=O)(=O)c1ccc(NC(=S)NC(=O)c2ccco2)cc1 0
Cc1c(C(=O)NCc2cccnc2)oc2ccc(S(=O)(=O)N3CCC4(CC3)OCCO4)cc12 0
CCN(CC)C(=O)CSc1nnc(NC(=O)CCc2ccccc2)s1 0
CCOC(=O)C1=C(NC(=S)NC(=O)c2ccccc2)c2ccccc2CC1C(C)C (stereo not drawn) 0
CCn1c(-c2cc3ccccc3cc2O)n[nH]c1=S 0
S=C1NC2=C(CCCC2)C2(CCCCC2)N1 0
Cc1ccc(-c2nc3ccccc3o2)cc1NC(=S)NC(=O)c1cc2ccccc2o1 0
COC(=O)c1c(NC(=S)Nc2ccc(F)cc2[N+](=O)[O-])sc2c1CCCCC2 0
Cc1cccc(NC(=O)COc2ccc(Br)cc2/C=N/O)c1 0
O=C(CSCc1ccccc1)N=Nc1c(O)[nH]c2ccccc12 0
COc1cccc(N2CCN(c3c4c(nc5ncnn35)CCC4)CC2)c1 0
C/C(=N\NC(=O)c1ccc(Cl)cc1)c1ccc(Br)s1 0.5
O=c1c(-c2ccc(Cl)cc2)[n+]([O-])c2ccccc2n1O 2
CC1=NN(/C(=N\c2nnc(C)s2)Nc2ccccc2)[C@H](c2cccc3ccccc23)S1 0
CN=C(C)C1=C(O)C(C(=O)OC)C(C)(C)CC1=O (stereo not drawn) 0
CC(C)N(C(=O)CSc1ncnc2sc(-c3ccccc3)cc12)C(C)C 0
Fc1ccc(NC(=S)N/N=C/c2cccc(Br)c2)c(F)c1 0
CC(C)(C)c1ccc(OCCON2C(=O)CCC2=O)c(Cl)c1 0
Cn1cccc1/C=N/n1c(-c2ccc(C(C)(C)C)cc2)n[nH]c1=S 0
CS(=O)(=O)c1ccc2nc(NC(=O)C3C4C=CC(C4)C3C(=O)O)sc2c1 (stereo not drawn) 0
Cc1ccc2oc(=O)c3cnn(CC(=O)N4CCc5ccccc5C4)c3c2c1 0
Cc1ccc(C(=O)NNC(=S)Nc2cccc3ccccc23)s1 0
O=C(Nn1c(C2CCCCC2)nc2ccccc2c1=O)c1ccc([N+](=O)[O-])cc1Cl 0
Oc1oc(-c2cccc3ccccc23)nc1/C=N/c1nccs1 0
CCOC(=O)CN1NC2(CCC(C(C)(C)C)CC2)NC1=S (stereo not drawn) 0
O=c1c2ccc(Cl)cc2[nH]c(=S)n1CCC1=CCCCC1 0
Cc1ccc(OCCCC(=O)Nc2nccs2)cc1 0
COc1ccc(C(=O)NC(=S)N2CCCCC2)cc1 2
Cc1c(C)[n+](=O)c2c(n1[O-])CCC2 0
O=C(Nc1nc(-c2cc3ccccc3oc2=O)cs1)c1ccc(Br)o1 0
O=C1CC(c2ccncc2)c2cc3c(cc2N1)OCCO3 (stereo not drawn) 0
Cc1ccc(C)n1-c1ccc(-c2nnco2)cc1 0
Cc1noc(C)c1S(=O)(=O)N1CCC(Cc2ccccc2)CC1 0
CCN(C(=O)c1cc(Cl)ccc1OC)C1CCCCC1 -0.5
O=C(COC(=O)C1CC2C=CC1C2)Nc1ccc2c(c1)OC(F)(F)O2 (stereo not drawn) 0
NS(=O)(=O)c1ccc(CCNC2CC(=O)N(Cc3ccccc3)C2=O)cc1 (stereo not drawn) 0
CC(O)c1nc2ccccc2n1C1CCCCC1 (stereo not drawn) 0
Cc1ccc(C)c(OCC(=O)Nc2nc3ccc([N+](=O)[O-])cc3s2)c1C 0
Cc1ccc(S(=O)(=O)CC(=O)Nc2ccc(S(=O)(=O)Nc3onc(C)c3C)cc2)cc1 -0.5
Cc1nnc(NC(=O)c2ccco2)s1 0
CCCC(=O)Nc1ccc(NC(=O)C23CC4CC(CC(C4)C2)C3)cn1 0
Cc1cc(C(=O)OCC(=O)Nc2ccc(F)cc2)c(C)o1 0
CC(C)C(=O)Nc1nnn(C)n1 0
Cn1c(-c2ccc(-c3ccccc3)cc2)c[nH]c1=S 0
COc1ccccc1N1CCN(Cc2cc(Br)c(O)c3ncccc23)CC1 0.5
COc1ccc(C2=Nn3c(nnc3C3CCCCC3)SC2)cc1OC 0
CC(/C=C\c1cccnc1)=C/C(=O)O 0
CC1=C(C)C(c2ccccc2)NC(=S)N1 (stereo not drawn) 0
CCOC(=O)N1CCC(n2c(=S)[nH]c3ccccc3c2=O)CC1 0
COc1ccc(C(C)N2CC34C=CC(O3)C(C(=O)OCC(C)C)C4C2=O)cc1 (stereo not drawn) 0
CCCCCCc1cc2cc(C(=O)NC)c(=N)oc2cc1O 3
COc1ccccc1N=Cc1nc(-c2ccccc2)oc1OC(C)=O 0

From PubChem BioAssay AID623911 (Vanderbilt High Throughput Screening Facility, 2012)
